What is called inhibition is the relative decrease from the control value, in per cent.

The values below come from PubChem BioAssay AID1445 (SRMLSC, 2008).

About 910 (0.41%) of roughly 220,000 compounds were called active. This excerpt belongs to a sample that is enriched for actives. Results with a measured potency or affinity are listed apart. A number with no mark means an inactive call.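 Rule for the calls: active = primary inhibition above the hit cutoff, then over 50% inhibition at one or more dose response concentrations (cut at about 23% in these data, passing the limit was not always enough); inconclusive = conflicting primary data, or primary hits not chosen for dose response; inactive = low primary inhibition, or under 50% at every dose.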

The target of this test is Aminopeptidase N (Plasmodium falciparum (isolate 3D7)) (UniProt O96935). The test can be described thus: malaria alanyl aminopeptidase activity blockers – biochemical, fluorogenic H-Leu-NHMec substrate, 1536-well (AID 1445).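 Note: plate controls were DMSO full reaction for no effect and no enzyme background for full effect.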 The settings on record: recombinant M1AAP, H-Leu-NHMec fluorogenic kinetic assay; at 30 µM, stronger effect = higher value unless noted.
Sequence of Aminopeptidase N (Plasmodium falciparum (isolate 3D7)) (O96935 whole entry, looked up): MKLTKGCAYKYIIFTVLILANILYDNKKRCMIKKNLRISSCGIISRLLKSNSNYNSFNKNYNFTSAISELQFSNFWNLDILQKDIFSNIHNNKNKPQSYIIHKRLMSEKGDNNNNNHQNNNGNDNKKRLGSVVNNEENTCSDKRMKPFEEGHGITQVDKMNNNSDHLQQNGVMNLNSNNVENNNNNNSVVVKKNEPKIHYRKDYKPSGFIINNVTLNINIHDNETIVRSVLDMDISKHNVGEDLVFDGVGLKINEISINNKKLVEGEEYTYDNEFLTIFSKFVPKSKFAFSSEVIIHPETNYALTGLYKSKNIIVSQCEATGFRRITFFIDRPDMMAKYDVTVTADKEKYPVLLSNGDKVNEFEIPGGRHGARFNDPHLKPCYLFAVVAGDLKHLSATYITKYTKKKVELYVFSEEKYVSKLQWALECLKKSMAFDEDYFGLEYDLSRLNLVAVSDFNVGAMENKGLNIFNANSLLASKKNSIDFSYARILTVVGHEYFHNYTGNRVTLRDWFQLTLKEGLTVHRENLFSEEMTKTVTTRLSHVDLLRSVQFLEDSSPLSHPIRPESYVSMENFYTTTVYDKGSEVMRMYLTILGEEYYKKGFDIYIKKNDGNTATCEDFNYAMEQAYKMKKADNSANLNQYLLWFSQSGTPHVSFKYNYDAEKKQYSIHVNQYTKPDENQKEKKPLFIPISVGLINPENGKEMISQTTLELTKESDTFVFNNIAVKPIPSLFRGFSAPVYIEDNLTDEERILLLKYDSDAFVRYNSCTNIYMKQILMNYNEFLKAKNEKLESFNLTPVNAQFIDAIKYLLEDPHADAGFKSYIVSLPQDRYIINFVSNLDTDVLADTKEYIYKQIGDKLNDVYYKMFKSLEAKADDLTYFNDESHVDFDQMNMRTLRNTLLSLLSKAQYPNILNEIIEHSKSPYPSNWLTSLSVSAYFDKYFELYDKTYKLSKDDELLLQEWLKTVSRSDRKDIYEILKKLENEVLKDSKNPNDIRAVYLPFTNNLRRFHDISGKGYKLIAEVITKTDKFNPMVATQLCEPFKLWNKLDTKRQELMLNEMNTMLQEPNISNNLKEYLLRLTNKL
Regarding `CC1CCCCN1S(=O)(=O)c1cnc(Cl)c(Br)c1` (stereo not given), the inhibition is -7.81%.

Consider `CCCCn1c(NC(=O)c2ccc(Br)o2)c(S(=O)(=O)c2ccccc2)c2nc3ccccc3nc21`, for which the inhibition was 8.47%.

On to `O=C(c1cnn(-c2ccccc2)c1-n1cccc1)N1CCN(C2CCCCC2)CC1`, for which the inhibition was 2.13%.

`N#Cc1c(N)sc2c1CCCCCC2`: the inhibition was 7.78%.

Consider `Cc1nc(COC(=O)c2ccc(CO)cc2)cs1`, for which the inhibition is 4.37%.

For `CCOc1cc(CNc2ccccc2)cc(Br)c1OCc1ccccc1F`, the inhibition was 6.06%.

Turning to `CCOC(=O)c1ccccc1NC(=O)Cn1c(-c2nonc2N)nc2ccccc21`, the inhibition is -0.93%.

As to `O=C(COc1ccccc1[N+](=O)[O-])Nc1cccnc1`, the inhibition is 7.9%.

With `O=C(Nc1ccccc1Cl)c1ccc2c(c1)N(Cc1ccc(F)cc1)C(=O)CS2=O` (stereo not given), the inhibition was 3.24%.

As for `Cc1ccc(NC(=O)C2=C(O)c3sccc3N(C)S2(=O)=O)cc1`, the inhibition was 8.43%.

`Cc1c(O)c(CN2CCCCC2)cc2c1oc(=O)c1ccccc12`: the inhibition was 1.46%.

Take `CCS(=O)(=O)C(C)(CCl)C(=O)Nc1ccc(C(=O)OC)cc1` (stereo not given): the inhibition is 3.92%.

For the compound `CCOP(=O)(OCC)c1nc(Cc2ccccc2)oc1NCc1ccccc1`, the inhibition is 1.14%.

With `O=C(N/N=C/c1ccco1)c1cc(Br)ccc1OCc1ccccc1`, the inhibition was 4.59%.

Consider `N=C1/C(=C\c2ccc(-c3cccc(Cl)c3)o2)C(=O)N=C2SC=C(c3ccccc3)N12`, for which the inhibition is 15.9%.

Consider `O=C(O)C(CO)N=Cc1c(O)c2ccccc2oc1=O` (stereo not given), for which the inhibition was 20.4%.

With `COc1cc(OC)cc(C(=O)NC(=S)NCc2ccco2)c1`, the inhibition was 5.49%.

Turning to `CSc1nc(C)cc(C)c1C(N)=O`, the inhibition was 6.25%.

In the case of `O=C(O)c1ccc(NS(=O)(=O)c2ccc3c(c2)OCCO3)cc1`, the inhibition is 7.45%.

`CN(CC(=O)Nc1ccc(N2CCOCC2)cc1)C(=O)COc1ccccc1F`: the inhibition is 0.51%.

For the compound `O=C(O)CCc1ccc(-c2ccccc2)n1NC(=O)c1sc2ccccc2c1Cl`, the inhibition is 24.7% (active).

As to `COc1cccc(NS(=O)(=O)c2ccc3c(c2)C2C=CCC2C(c2ccc(C(=O)O)cc2)N3)c1` (stereo not given), the inhibition is 22.8%.

In the case of `Cc1ccc(C(=O)Nc2ccc(Oc3ccc(C(=O)O)c(C(=O)O)c3)cc2)cc1C`, the inhibition was 5.36%.

With `CC(=O)Nc1cccc(C(=O)Nc2ccccc2C(=O)O)c1`, the inhibition was -0.69%.

With `Cc1ccc(NC(=O)CN2C(=O)c3ccccc3C2=O)nc1`, the inhibition is 1.04%.

Regarding `CCCc1ccc(-c2cc(NC(=O)CSc3n[nH]c(N)n3)n(-c3ccccc3)n2)cc1`, the inhibition is -9.14%.

For the compound `O=S(=O)(c1ccccc1)N1CCCC1c1cccs1` (stereo not given), the inhibition was 0.58%.

For `Cc1cc(S(=O)(=O)Nc2cccc(Cl)c2)c(C)s1`, the inhibition was 7.05%.

Regarding `Cc1cc2cc(C(c3nnnn3Cc3ccco3)N3CCc4ccccc4C3)c(=O)[nH]c2cc1C` (stereo not given), the inhibition is 14%.

Take `Cc1cc(C)nc(NC(=O)/C=C/c2ccc3c(c2)OCO3)c1`: the inhibition was 4.5%.

For the compound `O=C(CCc1ccc(S(=O)(=O)N2CCOCC2)cc1)Nc1ccc(N2CCOCC2)cc1`, the inhibition was 3.54%.

Consider `O=C(CSc1nnc(Cc2cc(=O)[nH]c(=O)[nH]2)n1-c1ccc(Cl)cc1)NCC1CCCO1` (stereo not given), for which the inhibition was 0.41%.

Take `CN(C(=O)c1cc2n(n1)C(C(F)(F)F)CC(c1ccco1)N2)c1ccccc1` (stereo not given): the inhibition is 2.19%.

`Cc1cc(C)n2cc(CSc3ccc(Br)cc3)nc2n1`: the inhibition is -0.36%.

In the case of `COCC(=O)N1CCN(c2cccc(C(F)(F)F)c2)CC1`, the inhibition is -4.62%.

Regarding `Cc1cccc(CSc2ncccc2C(=O)O)c1`, the inhibition was 2.89%.

`COc1ccc(OCCC(=O)OCC(=O)Nc2cccc(Br)c2)cc1`: the inhibition was 2.82%.

With `O=C1CC(N(Cc2ccco2)C(=O)Nc2ccc(F)cc2)C(=O)N1c1ccc(F)cc1` (stereo not given), the inhibition was 23.6% (active).

Turning to `Cc1nc(S/C(=C/c2ccc(-c3cccc(Cl)c3)o2)C(=O)O)n[nH]1`, the inhibition is -8.13%.

Take `O=C(Nc1cccc2oc(=O)ccc12)c1ccc([N+](=O)[O-])cc1[N+](=O)[O-]`: the inhibition is 8.2%.

Turning to `COc1ccc(C(=O)NNC(=O)CCC(=O)Nc2cc(C)on2)cc1`, the inhibition was 6.61%.

Turning to `C=CCOc1ccc2ccccc2c1CNc1ncn[nH]1`, the inhibition was 0.63%.

`COC(=O)c1cc2sccc2n1CC(=O)N(C)c1ccccc1`: the inhibition is 4.58%.

With `Cc1ccc(NCN2C(=O)C3CC=CCC3C2=O)cc1` (stereo not given), the inhibition is 2.04%.

As to `CC(=O)Nn1cnc2c(c1=O)C1(CCCCC1)Cc1ccccc1-2`, the inhibition is 4.35%.

As to `CN(CC(=O)NC1CCCCC1)S(=O)(=O)c1ccc(Cl)cc1`, the inhibition is -0.77%.

With `Cc1nn(-c2ccccc2)c(C)c1NC(=O)Cc1cccs1`, the inhibition is 4.27%.

For the compound `COc1cc(/C=C2/NC(=O)N(Cc3ccccc3F)C2=O)cc(OC)c1O`, the inhibition is 11%.

Consider `CCOc1ccc(S(=O)(=O)N(CC(=O)N/N=C/c2ccc(-c3ccc([N+](=O)[O-])cc3)o2)c2ccccc2)cc1`, for which the inhibition was 15.9%.

On to `CCOC(=O)N(C)OC(=O)Nc1ccc(Cl)c(Cl)c1`, for which the inhibition is 24% (active).

On to `CCN(CC)C(=O)c1sc2nc(-c3cccs3)cc(-c3cccs3)c2c1N`, for which the inhibition is 7.47%.

On to `CCN1CCN(C(c2cc3cc4c(cc3[nH]c2=O)OCO4)c2nnnn2C(C)(C)CC)CC1` (stereo not given), for which the inhibition is 12.6%.

Regarding `O=c1[nH]c(SCc2ccccc2Cl)nc2c1CCC2`, the inhibition was -1.92%.

Consider `CC1=NN(c2ccccc2)C(=O)C1C=Nc1ccc(N(C)C)cc1` (stereo not given), for which the inhibition was 12.8%.

On to `Nc1cc(-c2ccccc2)nn1Cc1ccccc1`, for which the inhibition is 34.3%.

Regarding `CCOP(=O)(OCC)c1nc(-c2cccc3ccccc23)oc1NCc1ccc(OC)cc1`, the inhibition was 16.1%.

In the case of `Cc1cccc(NC(=O)c2ccccc2OCC(=O)c2ccc(F)cc2)c1`, the inhibition is 3.15%.

On to `C/C(=N/N1CCN(c2ccccn2)CC1)c1ccc([N+](=O)[O-])cc1`, for which the inhibition is -1.3%.

Take `Cc1cc(SCC(=O)N/N=C/c2ccc(O)c(O)c2O)c(C)cc1Br`: the inhibition was 39%.

On to `O=C(O)CCc1ccc(-c2ccccc2)n1NC(=O)c1ccco1`, for which the inhibition was 3.09%.

As for `Cc1c(NC(=O)C(C)OC(=O)[C@@H](NC(=O)c2ccccc2)C(C)C)c(=O)n(-c2ccccc2)n1C` (stereo not given in full), the inhibition is 11.4%.

As to `COc1ccc(C=O)cc1CSc1nnc(COc2cccc3cccnc23)o1`, the inhibition was 3.48%.

With `COc1cccc(NC(=S)N(CCc2ccc(OC)c(OC)c2)Cc2ccccn2)c1`, the inhibition was 4.47%.

As for `Cc1oc2cc(O)cc(O)c2c(=O)c1-c1ccc2c(c1)OCCCO2`, the inhibition was -10.6%.

With `COc1ccc(C2c3ccc(O)cc3Oc3ncn(CCCO)c(=N)c32)cc1` (stereo not given), the inhibition was 8.86%.

In the case of `CC(C)N(C(=O)CSc1nnc(Cc2ccc3c(c2)OCO3)n1C)C(C)C`, the inhibition was -1.85%.

For the compound `N#CCCN(CCC#N)C(=O)c1ccc(Cl)cc1`, the inhibition is 0.66%.

On to `COC(=O)CSC1=C(C#N)C(c2ccc(F)cc2)CC(=O)N1` (stereo not given), for which the inhibition is -0.52%.

Regarding `CC(C)(C)NC(=O)C(=O)NNC(=O)COc1ccccc1`, the inhibition is 20.1%.

With `Cc1ccc(CN2C(=O)N/C(=C/c3ccc(-c4ccc(C(=O)O)cc4)o3)C2=O)cc1`, the inhibition was 6.65%.

Regarding `CC1=CC2=NC(=O)/C(=C\c3cccn3CCOc3cc(C)cc(C)c3)C(=N)N2O1`, the inhibition is 4.33%.

With `COC(=O)[C@H](C)NC(=O)NC(C)CCc1ccccc1` (stereo not given in full), the inhibition was 13.4%.

Take `Cc1nc2cc(NC(=O)c3ccc(N4C(=O)CCC4=O)cc3)ccc2s1`: the inhibition is -5.53%.

Take `CC(C)NS(=O)(=O)c1ccc(CCC(=O)NCc2cccnc2)cc1`: the inhibition was 3.94%.

Turning to `COc1ccc(N2CCN(c3ccc(N4C(=O)CC(C)C4=O)cc3[N+](=O)[O-])CC2)cc1` (stereo not given), the inhibition was -8.33%.

Turning to `Cc1nn2c(N3CCOCC3)c3c(nc2c1-c1ccccc1)CCCC3`, the inhibition was 4.17%.

`COc1ccccc1-c1n[nH]c(=S)n1-c1ccccc1`: the inhibition was 2.6%.

As for `CC(=O)CC(c1ccc([N+](=O)[O-])cc1)c1c(O)c2ccccc2oc1=O` (stereo not given), the inhibition was 0.61%.

With `Cc1cccc(NC(=O)CN2CCSc3ccccc32)c1`, the inhibition was 6.82%.

Regarding `Cn1c(=O)cc(SCC(=O)N2CCCC2)c2ccccc21`, the inhibition is 7.32%.

As to `COc1cc(-c2cc(=O)c3c(O)cc(O)cc3o2)ccc1O`, the inhibition is 12.4%.

`CCc1nnc(SCC(=O)N2CCCc3ccccc32)nc1CC`: the inhibition is 0.48%.

For the compound `COc1ccc(C)cc1NC(=O)Cn1cnnn1`, the inhibition is 2.9%.

On to `CCOc1ccc(N2C(=O)c3ccccc3C2=O)cc1`, for which the inhibition is -0.53%.

Consider `Cc1ccc(C2Nc3ccc4ccccc4c3C3=C2C(=O)CC(C)(C)C3)o1` (stereo not given), for which the inhibition was 16%.

For the compound `COC(=O)Cc1c(C)c2ccc(OC(C)C)cc2oc1=O`, the inhibition was 4.34%.

Turning to `Cc1ccc(CN2C(=O)N/C(=C\c3cccn3-c3cccc(C(=O)O)c3)C2=O)cc1`, the inhibition is 11.9%.

`c1ccc(-c2nc3nc4ccccc4nc3n2CC2CCCO2)cc1` (stereo not given): the inhibition is 15.8%.

Turning to `O=C1NC(c2ccccc2)=C(c2ccccc2)C1=O`, the inhibition is 18.7%.

Consider `NS(=O)(=O)c1cccc(NC(=O)COC(=O)CC2CC3CCC2C3)c1` (stereo not given), for which the inhibition was -2.75%.
